The text below walks through data of the supplement of paper PMC6555819.

What all share (test): PBM binding z-score (relative to random genomic background probes); higher = stronger binding; sequences stand for … in GC…GCGATTGACAGCGTAGAATGAAGG
For assay [1], the system named is PPARg:RXRa DBDmut IVT, anti-RXR (DBD mutation: RXRa K156A/R161A, NR concentration 270 nM, RXRa partner concentration 90 nM). In a few lines:
(§1)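 Random background probes are the reference for binding z-scores. These scores derive from regression-normalized fluorescence on custom Agilent 4×180K protein-binding microarrays incubated 1 h with ligand-free nuclear receptor dimers. Binding was detected with antibodies against each partner (one per run).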

Assay [2] has as its system PPARg:RXRa IVT, anti-PPARg (NR concentration 270 nM, RXRa partner concentration 90 nM). In a few lines:
as §1

Assay [3] deals with PPARg DBDmut:RXRa IVT, anti-PPARg (DBD mutation: PPARg1 K132A/R137A, NR concentration 270 nM, RXRa partner concentration 90 nM). In a few lines: as §1
Assay [4] relates to PPARg DBDmut IVT, anti-PPARg (DBD mutation: PPARg1 K132A/R137A, NR concentration 270 nM). In short, it runs like this:
as §1

In assay [5] the test system is PPARg homodimer (NR concentration 180 nM). In a few lines:
as §1

Assay [6] has as its system PXR:RXRa (NR concentration 270 nM, RXRa partner concentration 90 nM). In a few lines:
as §1

Assay [7] has as its system PXR homodimer (NR concentration 270 nM). In a few lines:
as §1

Assay [8] has as its system RARa:RXR (NR concentration 270 nM, RXRa partner concentration 90 nM). In a few lines: as §1
The subject of assay [9] is RARa homodimer (NR concentration 270 nM). In short, it runs like this: as §1
Assay [10] relates to RARb:RXRa (NR concentration 270 nM, RXRa partner concentration 90 nM). In short, it runs like this:
as §1

Assay [11] deals with RARb homodimer (NR concentration 270 nM). In short, it runs like this:
as §1

For assay [12], the system named is RARg:RXRa (NR concentration 270 nM, RXRa partner concentration 90 nM). In short, it runs like this: as §1
Assay [13] has as its system RARg homodimer (NR concentration 270 nM). In short, it runs like this:
as §1

In assay [14] the test system is RXRa DBDmut IVT, anti-RXR (DBD mutation: RXRa K156A/R161A, NR concentration 90 nM). In short, it runs like this: as §1
For assay [15], the system named is RXRa homodimer (NR concentration 180 nM). In short, it runs like this:
as §1

Assay [16] has as its system THRa:RXRa (NR concentration 90 nM, RXRa partner concentration 90 nM). In short, it runs like this: as §1
The test system of assay [17] is THRa homodimer (NR concentration 90 nM). In short, it runs like this: as §1
Assay [18] relates to VDR homodimer (NR concentration 270 nM). In short, it runs like this: as §1

On to ACTAGTTGGTCAGCTGATGTCACACACAATTCGG, for which the PBM binding z-score stood at 1.1 in assay [1]; 0.986 in assay [2]; 0.46 in assay [3]; 0.51 in [4]; 0.558 in assay [5]; 0.361 in assay [6]. Further, the PBM binding z-score is -0.542 in [7]; 0.497 in assay [8]; 0.341 in [9]; 0.995 in assay [10]; 1.06 in [11]; 0.65 in assay [12]. Besides, the PBM binding z-score is 1.08 in [13]; 0.494 in assay [14]; 0.485 in [15]; 1.29 in assay [16]; 0.161 in assay [17]; 0.144 in assay [18].
On to TCTAGTTGGACACGGAGGTCACACACGACGGGTA, for which the PBM binding z-score in [1] was found to be 1.98; in assay [2], 2.33; in assay [3], 0.713; in [4], 0.0839; in [5], 2.38; in assay [6], 4.16. The PBM binding z-score in assay [7] was 1.05; in assay [8], 4.39; in [9], 1.25; in assay [10], 3.45; in [11], 4.2; in [12], 3.95. The PBM binding z-score in assay [13] is 3.96; in assay [14], 0.997; in assay [15], 4.47; in assay [16], 3.6; in assay [17], 2.32; in [18], 2.67.
With CAAACTATGTCAAGGTCAAAGTCGGTTTGTGCCA, the PBM binding z-score in assay [1] was 5.27; in [2], 4.71; in assay [3], 0.328; in assay [4], 0.339; in assay [5] it was 2.4; in [6], 5. Besides, the PBM binding z-score in assay [7] amounted to 3.33; in [8] it was 4.46; in [9] it was 1.69; in assay [10], 4.25; in assay [11], 4.39; in [12] it was 4.59. For the same sequence, the PBM binding z-score in [13] came out at 4.75; in assay [14], 2.54; in assay [15], 4.98; in [16], 4.03; in [17], 3.78; in [18], 4.25.
For CCTACTGGGCCACGAAAGGTCTTTGATTCAGTGA, the PBM binding z-score is 4.89 in assay [1]; 5.29 in [2]; 0.279 in assay [3]; -0.311 in assay [4]; 0.598 in assay [5]; 0.109 in assay [6]. Besides, the PBM binding z-score in assay [7] is -0.43; in assay [8], 0.284; in [9], -0.304; in assay [10] it was 0.791; in [11], 1.03; in assay [12] it was 0.285. The PBM binding z-score in [13] is 0.261; in assay [14], -0.372; in assay [15] it was 0.067; in assay [16] it was 1.06; in assay [17], -0.141; in assay [18], -0.432.
With TCATATAGGTAATACTGGTGAAAGTCGGCATCTA, the PBM binding z-score in [1] came out at 3.8; in assay [2], 2.46; in assay [3], 1.36; in assay [4], 0.717; in [5] it was 0.814; in assay [6], 0.689. Moreover, the PBM binding z-score was -0.083 in [7]; 0.73 in assay [8]; 0.536 in [9]; 0.451 in assay [10]; -0.0217 in assay [11]; 0.407 in assay [12]. Besides, the PBM binding z-score in assay [13] is 0.265; in [14], 1.59; in assay [15], 0.819; in [16] it was 0.113; in [17], -0.05; in assay [18], 0.596.
With ATGCCAAGGTGATCGTGAGGTCGTTGATACTAAC, the PBM binding z-score in [1] is 0.413; in [2] it was 1.05; in assay [3] it was 0.0542; in [4] it was -0.951; in assay [5] it was 0.442; in assay [6] it was 2.75. In addition, the PBM binding z-score in assay [7] is 1.03; in [8], 2.28; in assay [9], -0.38; in [10], 1.32; in assay [11], 1.42; in assay [12] it was 2.12. The PBM binding z-score in assay [13] amounted to 0.718; in [14], 0.41; in [15], 1.52; in [16], 3.54; in assay [17] it was 2.25; in assay [18], 2.53.
With GCAGACAGGTGAAACGCCGGTAACTCAGGGTGGC, the PBM binding z-score in [1] is 0.72; in assay [2], 0.227; in assay [3], -0.163; in assay [4] it was -1.53; in assay [5] it was -0.427; in assay [6] it was -0.468. In addition, the PBM binding z-score in assay [7] was -0.822; in assay [8], 0.0984; in assay [9], -1.03; in [10], 0.606; in assay [11], -0.057; in [12], 0.644. Moreover, the PBM binding z-score in assay [13] is 0.166; in [14] it was -0.634; in [15], 0.513; in [16], 0.157; in assay [17], -0.511; in [18], -0.512.
With GCGACTGGGGCATCAGCAGATTACCATAACTTAA, the PBM binding z-score is 4 in assay [1]; 2.69 in assay [2]; 0.0111 in assay [3]; -0.326 in assay [4]; -0.0673 in assay [5]; -0.385 in assay [6]. The PBM binding z-score in assay [7] is -0.328; in assay [8] it was -0.267; in [9], 0.336; in assay [10] it was 0.39; in assay [11] it was 0.257; in assay [12], -0.0173. Also, the PBM binding z-score in assay [13] is 0.481; in [14], 0.186; in [15], -0.143; in [16], -0.135; in [17] it was -0.286; in [18], -0.431.
